# Values of other authors in PubChem BioAssay AID977610.
# Hit rate of the full screen: of about 3,600 compounds, about 3,600 (100%) were called active. The limit is not given here; nearly all actives have Ki up to about 18000 µM. So high a share suggests a set chosen from earlier hits. The list shows a part of the results. Square brackets hold non-standard residues; d marks the D form. Peptide text beside a SMILES is read from it. Orn(CH(NH2)2) = NC(N)NCCC[C@H](N)C(=O)O
# Test: PubChem AID 977610
# Details: PDB protein-ligand complexes, literature Ki
smiles,measurement,setting,value
COc1ccc([C@@H]2N[C@@H](C)[C@@H](O)[C@H]2O)cc1,Ki,"protein: alpha-L-fucosidase, PDB entry 4jft",3.5 µM (active)
COc1ccc([C@H]2[C@H](O)[C@H](O)[C@H](C)N2C)cc1,Ki,"protein: alpha-L-fucosidase, PDB entry 4jfs",5.4 µM (active)
NC(N=O)NCC[C@H](N)C(=O)O (stereo partly drawn),Ki,"protein: Arginase, PDB entry 4iu1",50 µM (active)
CNC(=O)CC[C@H](C[C@H](N)C(=O)O)C(=O)O,Ki,"protein: Glutamate receptor ionotropic, kainate 3 GluK3 LBD, PDB entry 4nwd",3.96 µM (active)
COC(=O)CC[C@H](C[C@H](N)C(=O)O)C(=O)O,Ki,"protein: Glutamate receptor ionotropic, kainate 3 GluK3 LBD, PDB entry 4nwc",1.74 µM (active)
CCCCCCCCCCCCCCCCCCCC(=O)NCCO,Ki,"protein: FATTY ACID-BINDING PROTEIN, EPIDERMAL, PDB entry 4azp",1.26 µM (active)
CCC(CC)[C@H](NC(C)=O)[C@@H]1[C@H](O)[C@@H](C(=O)O)C[C@H]1NC(N)N,Ki,"protein: Human Sialidase Neu2, PDB entry 2f10",330 µM (active)
CC(=O)c1ccc2c(c1)OCCO2,Ki,"protein: PDE10A2, PDB entry 4lm3",1200 µM (active)
OCc1ccc2c(c1)OCCO2,Ki,"protein: PDE10A2, PDB entry 4lm2",940 µM (active)
CCCCCCCC/C=C\CCCCCCC[C@H](O)c1nnc(-c2ccccn2)o1,Ki,"protein: Humanized Variant of Fatty Acid Amide Hydrolase (L192F, F194Y, A377T, S435N, I491V, V495M), PDB entry 3k84",0.003 µM (active)
Cc1ccnc(N)c1[N+](=O)[O-],Ki,"protein: PDE10A2, PDB entry 4mrz",300 µM (active)
O=C(O)C(O)C(=O)O,Ki,"protein: Mandelate racemase, PDB entry 4m6u",1800 µM (active)
Nc1c(CC(=O)O)cccc1C(=O)c1ccc(Br)cc1,Ki,"protein: E. coli sliding clamp, DNA polymerase III subunit beta, PDB entry 4mjq",193 µM (active)
CC(C)C[C@H](NC(=O)[C@H](Cc1ccccc1)NC(=O)[C@H](CO)NC(=O)[C@H](CCCNC(N)N)NC(=O)[C@@H]1CCCN1)C(=O)N[C@H](C(=O)O)C(C)C (H-P[Orn(CH(NH2)2)]SFLV-OH),Ki,"protein: LSD1-CoREST complex, PDB entry 3zmt",28.4 µM (active)
CC(C)C[C@H](NC(=O)[C@H](CCCNC(N)N)NC(=O)[C@@H]1CCCN1)C(=O)N[C@@H](Cc1ccc(O)cc1)C(=O)N[C@@H](CC(C)C)C(=O)N[C@H](C(=O)O)C(C)C (H-P[Orn(CH(NH2)2)]LYLV-OH),Ki,"protein: LSD1-CoREST complex, PDB entry 3zn1",29.1 µM (active)
CC(C)[C@H](NC(=O)[C@H](C)NC(=O)[C@H](Cc1ccccc1)NC(=O)[C@H](CO)NC(=O)[C@H](CCCNC(N)N)NC(=O)[C@@H]1CCCN1)C(=O)O (H-P[Orn(CH(NH2)2)]SFAV-OH),Ki,"protein: LSD1-CoREST complex, PDB entry 3zmz",18 µM (active)
C[C@H](NC(=O)[C@H](C)NC(=O)[C@H](Cc1ccccc1)NC(=O)[C@H](CO)NC(=O)[C@H](CCCNC(N)N)NC(=O)[C@@H]1CCCN1)C(=O)O (H-P[Orn(CH(NH2)2)]SFAA-OH),Ki,"protein: LSD1-CoREST complex, PDB entry 3zn0",10.7 µM (active)
CCCCCC[C@H]([C@H](C)O)n1cnc2c(N)ncnc21,Ki,"protein: Bos taurus Adenosine deaminase (ADA), PDB entry 2z7g",0.00113 µM (active)
COC(=O)N[C@H](C(=O)NN(CCC[C@@]1(O)Cc2ccc(cc2)C/C=C\CNC(=O)[C@H](C(C)C)NC1=O)Cc1ccc(-c2ccncc2)cc1)C(C)(C)C,Ki,"protein: HIV-1 protease, PDB entry 4cps",0.0054 µM (active)
COC(=O)N[C@H](C(=O)NN(CCC[C@@]1(O)Cc2ccc(cc2)C/C=C\CNC(=O)[C@H](C(C)C)NC1=O)Cc1ccc(-c2cccnc2)cc1)C(C)(C)C,Ki,"protein: HIV-1 protease, PDB entry 4cpt",0.02 µM (active)
COC(=O)N[C@H](C(=O)NN(CCC[C@@]1(O)Cc2ccc(cc2)C/C=C\CNC(=O)[C@H](C(C)C)NC1=O)Cc1ccc([C@H]2C=CCS2)cc1)C(C)(C)C,Ki,"protein: HIV-1 protease, PDB entry 4cpx",0.017 µM (active)
CC(C)c1ccc(CCC(=O)N[C@@H]2O[C@H](CO)[C@@H](O)[C@H](O)[C@H]2O)cc1,Ki,"protein: Glycogen phosphorylase, muscle form, PDB entry 4mic",4.98 µM (active)
Cc1ccc(C(=O)NC(=O)N[C@@H]2O[C@H](CO)[C@@H](O)[C@H](O)[C@H]2O)cc1,Ki,"protein: Oryctolagus cuniculus Glycogen Phosphorylase, PDB entry 2qlm",2.3 µM (active)
O=C(CCc1ccc(-c2ccccc2)cc1)N[C@@H]1O[C@H](CO)[C@@H](O)[C@H](O)[C@H]1O,Ki,"protein: Glycogen phosphorylase, muscle form, PDB entry 4mhs",5.14 µM (active)
CC(C)c1ccc(C[C@@H](C)C(=O)N[C@@H]2O[C@H](CO)[C@@H](O)[C@H](O)[C@H]2O)cc1,Ki,"protein: Glycogen phosphorylase, muscle form, PDB entry 4mi3",75.3 µM (active)
CC[B]O,Ki,"protein: pure Acyl-homoserine lactone acylase PvdQ, PDB entry 4wks",2000 µM (active)
Cc1nn(C)cc1-c1ccn[nH]1,Ki,"protein: Catechol O-methyltransferase COMT, PDB entry 4p58",25 µM (active)
CC(C)S[C@@H]1O[C@H](CO)[C@H](O)[C@H](O)[C@H]1O,Ki,"protein: Putative lipoprotein BT2192, PDB entry 4oue",500 µM (active)
NCC1CCC(C(=O)N[C@@H](Cc2ccccc2)c2ncc(-c3ccc(C(N)=O)cc3)[nH]2)CC1 (stereo partly drawn),Ki,"protein: Coagulation factor XI FXIa, PDB entry 4ty6",0.03 µM (active)
NCC1CCC(C(=O)N[C@@H](Cc2ccccc2)c2nc(-c3ccc4c(N)n[nH]c4c3)c(Cl)[nH]2)CC1 (stereo partly drawn),Ki,"protein: Coagulation factor XI FXIa, PDB entry 4ty7",0.0003 µM (active)
N#CCC(=O)N1CCC[C@@H](n2[nH]nc3cnc4nccc4c32)C1,Ki,"protein: Tyrosine-protein kinase JAK1, PDB entry 4i5c",0.0015 µM (active)
O=C(O)C(=O)Nc1ccc(C[C@@H](c2nc3ccccc3o2)S(=O)(=O)Nc2ccc(F)cc2)cc1,Ki,"protein: Tyrosine-protein phosphatase non-receptor type 1, PDB entry 4i8n",35 µM (active)
O=c1[nH]c(=O)n([C@@H]2O[C@H](CO)[C@@H](O)[C@H](O)[C@H]2O)cc1Cl,Ki,"protein: Glycogen phosphorylase, muscle form, PDB entry 3t3e",1.02 µM (active)
O=c1[nH]c(=O)n([C@@H]2O[C@H](CO)[C@@H](O)[C@H](O)[C@H]2O)cc1C(F)(F)F,Ki,"protein: Glycogen phosphorylase, muscle form, PDB entry 3t3i",17 µM (active)
O=c1[nH]c(=O)n([C@@H]2O[C@H](CO)[C@@H](O)[C@H](O)[C@H]2O)cc1Br,Ki,"protein: Glycogen phosphorylase, muscle form, PDB entry 3t3g",3.27 µM (active)
O=c1[nH]c(=O)n([C@@H]2O[C@H](CO)[C@@H](O)[C@H](O)[C@H]2O)cc1I,Ki,"protein: Glycogen phosphorylase, muscle form, PDB entry 3t3h",1.94 µM (active)
OC[C@@H]1[C@@H](O)[C@H](O)[C@@H](O)[C@@H]1NCC1CCCCC1,Ki,"protein: Raucaffricine Glucosidase, PDB entry 3zj6",0.22 µM (active)
COCCCC[C@@H](NOCCN)c1ccc(C(F)(F)F)cc1,Ki,"protein: Transporter(delta13 mutant), PDB entry 4mm9",2.07 µM (active)
O=[N+]([O-])c1ccccc1S[C@@H]1O[C@H](CO)[C@H](O)[C@H](O)[C@H]1O,Ki,"protein: Putative lipoprotein BT2192, PDB entry 4ozo",147 µM (active)
COc1cc2c(c(OC)c1)[C@@H]1[C@H]3CCC[C@@H](C(=O)N1CC2)N3C(=O)C(=O)c1cc(OC)c(OC)c(OC)c1,Ki,"protein: Peptidyl-prolyl cis-trans isomerase FKBP5 (A19T mutation), PDB entry 4jfi",18.1 µM (active)
COc1cc(Cc2cnc(N)nc2N)cc(/C=C/C(=O)N2NCc3ccccc3[C@H]2CC(C)C)c1OC,Ki,"protein: Dihydrofolate reductase, PDB entry 4elh",0.0082 µM (active)
COc1cc(Cc2cnc(N)nc2N)cc(/C=C/C(=O)N2N=Cc3ccccc3[C@@H]2C(C)C)c1OC,Ki,"protein: Dihydrofolate reductase, PDB entry 4ele",0.0132 µM (active)
COc1cc(Cc2cnc(N)nc2N)cc(/C=C/C(=O)N2NCc3ccccc3[C@@H]2CC(C)C)c1OC,Ki,"protein: Dihydrofolate reductase, PDB entry 4elg",0.0069 µM (active)
COc1cc(Cc2cnc(N)nc2N)cc(/C=C/C(=O)N2NCc3ccccc3[C@@H]2c2ccccc2)c1OC,Ki,"protein: Dihydrofolate reductase, PDB entry 4elb",0.005 µM (active)
COc1cc(Cc2cnc(N)nc2N)cc(/C=C/C(=O)N2NCc3ccccc3[C@@H]2CCC(F)(F)F)c1OC,Ki,"protein: Dihydrofolate reductase, PDB entry 4elf",0.0094 µM (active)
CCCCCCCCCCCCCB(O)O,Ki,"protein: Acyl-homoserine lactone acylase PvdQ subunit beta, PDB entry 4m1j",0.0002 µM (active)
Cc1cc(N)ccc1O,Ki,"protein: PDE10A2, PDB entry 4llp",16 µM (active)
O=C(O)c1ccccc1C(=O)NCc1c(Cl)cccc1Sc1ccc(Cl)cc1Cl,Ki,"protein: Dehydrosqualene synthase, PDB entry 3tfp",0.34 µM (active)
